The record followed here is patent US20210230599, “STEM-LOOP COMPOSITIONS AND METHODS FOR INHIBITING INTERLEUKIN-8” (VITRISA THERAPEUTICS, INC., published 2021).

In the assay the target is Interleukin-8 (IL8, CXCL8), C-terminal His-tagged (Homo sapiens, UniProt P10145 SEQ:1-72). As to the kind of experiment: competition; competition TR-FRET; G18A. Conditions: tags: C-terminal 6xHis (Sino Biological); ssRNA; 2'-F G, 2'-OMe A/C/U, 5' C6NH2, 3' idT. As to the method: To better understand the sequence requirements and to confirm the stem structures of members of the Aptamer 3 family as determined from sequence covariation analysis from both the primary and secondary (degenerate) selections, a series of variants which included mutations and deletions to the predicted stems were synthesized and screened (Table 24). Activity of each of these variants were tested using a time resolved competition TR-FRET assay in which the labeled parent Aptamer 3 was competed with increasing concentrations of unlabeled variants for binding to IL8 (FIG. 14). Briefly, 2-fold dilutions of thermally equilibrated aptamers were made in TR-FRET Buffer (50 mM MOPS, pH 7.4, 125 mM NaCl, 5 mM KCl, 50 μM CHAPS, 0.1 mg/mL BSA, 1 mM CaCl₂, and 1 mM MgCl₂). 5 μL of aptamer or control solution was added to 5 μl mix of 10 nM C-terminal His-tagged-IL8, 60 nM ALEXA FLUOR® 647-labeled Aptamer, and 5 nM anti-His-Eu (Perkin Elmer) in a black wall low volume 384 well plate (Greiner). For control, 5 μl of 1000-fold excess of unlabeled parent aptamer or 5 μl TR-FRET buffer alone was added to the mix of ALEXA FLUOR® 647-labeled aptamer, His-IL8, and anti-His-Eu. The plate was covered with a plate seal and subsequently incubated in the dark for 1 hour at room temperature. The plate was read on a Biotek CYTATION™ 5 plate reader. […]
On the technique in general: Time-resolved FRET reads energy transfer from a long-lived donor to a nearby acceptor.
Sequence UGAUGACGGUAGAUUACAGGUAGAGUGACCGCAUCU came in with a binding signal of approximately 5 fold worse than Aptamer 3.
